Compound activity from PubChem BioAssay.
The list is not random: actives were taken first. Their share in the collection is about 2.6%.
mut p53 SMM = binders of human mutant p53, primary screen, biochemical, small molecule microarray, anti-GST fluorescence; mutant tumor protein p53 (GST-tagged), Homo sapiens; small molecule microarray binding; calls only; 17,000 tested, 0.4% active; AID 624136, 2012;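 active = compounds whose four printed spots each glow above background more than chance allows, each with a p-value under 7%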
NFkB binder = binders of NF-kB p50 subunit, primary screen, biochemical, small molecule microarray, anti-His fluorescence. anti-His fluorescence binding. calls only. 17,000 tested, 1.3% active. Nuclear factor NF-kappa-B p105 subunit (Homo sapiens), P19838;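 active = spot fluorescence over background significantly raised, with a chance value under 7% in all four replicate spots of the compound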;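 also: probe protein is his-tagged human p50 processed subunit at 1 µg/ml; raw spot fluorescence signals with no normalization applied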
STAT3 SMM = STAT3 binders, primary screen, biochemical, small molecule microarray, single point, set 2. Signal transducer and activator of transcription 3 (Homo sapiens), P40763. His-STAT3 binding, anti-His fluorescence. calls only. 17,000 tested, 0.2% active. AID 624138, 2012;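 active = compounds whose four printed spots each show fluorescence over background unusually high for their array block, chance value under 7%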
mut p53 react = mutant p53 pathway re-activators, primary screen, cell-based, SW480, luciferase, single point, HTS; SW480 PUMA-promoter luciferase, p53 mutant reactivation; activation, % at 9.98 µM; 28,000 tested, 1.5% active; AID 624151, 2012; in the data active = activation above about 52%
Myc binder = binders of human c-Myc, primary screen, biochemical, small molecule microarray, anti-His fluorescence; calls only; AID 624141, 2012; 17,000 tested, 1.5% active; Myc proto-oncogene protein (Homo sapiens), P01106; His-c-Myc binding;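 active = spot fluorescence over background with P-value below 7% in all four replicate spots, showing protein binding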;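 also: score is binary with 100 for all four spots passing and 0 otherwise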
Target sequence (P01106 whole entry, looked up): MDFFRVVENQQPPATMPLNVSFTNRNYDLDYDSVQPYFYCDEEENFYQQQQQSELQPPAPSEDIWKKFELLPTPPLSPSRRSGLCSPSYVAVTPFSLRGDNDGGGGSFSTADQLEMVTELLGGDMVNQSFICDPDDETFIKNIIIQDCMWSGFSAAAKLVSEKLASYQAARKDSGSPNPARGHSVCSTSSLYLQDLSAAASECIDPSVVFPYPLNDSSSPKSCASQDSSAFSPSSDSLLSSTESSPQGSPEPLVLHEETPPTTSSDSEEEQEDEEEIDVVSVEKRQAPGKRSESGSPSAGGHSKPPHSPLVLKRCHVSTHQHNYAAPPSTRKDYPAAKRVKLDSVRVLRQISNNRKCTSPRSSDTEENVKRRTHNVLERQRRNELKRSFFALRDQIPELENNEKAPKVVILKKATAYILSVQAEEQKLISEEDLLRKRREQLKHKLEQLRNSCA
The depositor's hits bear a star; i = inactive; · = no result shown; + = active, no number.

SMILES | mut p53 SMM | NFkB binder | STAT3 SMM | mut p53 react | Myc binder
COc1cccc(OCCSc2nc(N)cc(N)n2)c1 | i | i | i | 64* | i
O=C(COc1ccc(Cl)cc1Cl)Nc1ncccn1 | · | · | · | 48 | ·
C[C@@H]1O[C@@H](O[C@H]2[C@@H]3C=CO[C@@H](O[C@@H]4O[C@H](CO)[C@@H](O)[C@H](O)[C@H]4O)[C@@H]3[C@@]3(CO)O[C@@H]23)[C@H](O)[C@H](OC(=O)/C=C/c2ccc(O)cc2)[C@H]1O | i | i | i | -18 | i
COC(=O)c1c(NC(=O)CSc2ncnc3sc(C)c(C)c23)sc(C)c1C | i | i | i | -3 | i
CN(CC(=O)Nc1ccccc1C#N)S(=O)(=O)c1ccccc1 | i | i | i | -19 | i
COC(=O)c1sccc1-c1ccc(-c2ccn(C(=O)c3ccc(Cl)cc3)n2)o1 | · | · | · | 97* | ·
COc1ccc(OC)c(NC(=O)COc2ccc(C(=O)Nc3ccc(C)cc3)cc2)c1 | · | · | · | -1 | ·
COC(=O)c1ccc(COc2nc(C)cc(C)c2C#N)o1 | i | i | i | 49 | i
COc1cc(O)c(OC)c2c1C(=O)CC(c1ccccc1)O2 (stereo not drawn) | i | i | i | 0 | i
Nc1ncnc(Sc2nc3ccccc3s2)c1[N+](=O)[O-] | i | i | i | -35 | i
O=C(CCN1C(=O)c2ccccc2C1=O)Nc1ccc([N+](=O)[O-])cc1 | · | · | · | 8 | ·
CC(C)NC(=O)Nc1cccc2c1O[C@@H](CN(C)Cc1ccc(C(F)(F)F)cc1)[C@H](C)CN([C@@H](C)CO)C2=O | i | + | i | -12 | +
CCc1ccc2[nH]c(C(=O)Nc3ccccc3C(C)CC)cc2c1 (stereo not drawn) | · | · | · | 4 | ·
CCOC(=O)c1ccc(COc2ccc(-c3cnc4ccccc4n3)cc2)o1 | i | i | i | 130* | i
Cc1ccc(O)c(NC(=O)c2nc3ncccn3n2)c1 | i | i | i | 58* | i
CSc1nc(N)nc(SCC(=O)Nc2ccc(Cl)cc2)c1C#N | · | · | · | 27 | ·
COc1cccc(C=NC=Nc2cccc(OC)c2)c1 | i | i | i | 38 | i
CC(C)NC(=O)Nc1ccc2c(c1)C(=O)N([C@H](C)CO)C[C@@H](C)[C@H](CN(C)CC1CCCCC1)O2 | · | · | · | 1 | ·
COc1cccc2cc(C(=O)NCc3ccccn3)c(=O)oc12 | i | i | i | 84* | i
Cn1c(SCC(=O)O)nnc1-c1ccccc1 | i | i | i | 7 | i
C[C@@H]1CN([C@@H](C)CO)C(=O)c2cc(NC(=O)c3ccncc3)ccc2O[C@@H](C)CCCCO[C@@H]1CN(C)C(=O)Nc1cccc2ccccc12 | + | i | + | -19 | i
CS(=O)(=O)N(CC(=O)Nc1ccc(Br)c(Cl)c1)c1cccc([N+](=O)[O-])c1 | · | · | · | -16 | ·
C#CCN(CC=C(C)C)[C@H](CO)c1ccccc1 | i | i | i | · | i
O=C(CSc1nnc(-c2ccccc2)o1)Nc1cccc(F)c1 | · | · | · | 78* | ·
C[C@@H]1CN([C@@H](C)CO)C(=O)Cc2cc(NC(=O)CCN3CCOCC3)ccc2O[C@H]1CN(C)Cc1ccc(-c2ccccc2)cc1 | i | i | i | -13 | +
SMILES | mut p53 SMM | NFkB binder | STAT3 SMM | mut p53 react | Myc binder
Cc1ccccc1C(=O)Nc1ccc2nc(SCC(=O)Nc3ccccc3)sc2c1 | i | i | i | -12 | i
O=C(CC1(O)C(=O)N(Cc2cccc3ccccc23)c2ccccc21)c1ccco1 (stereo not drawn) | · | · | · | 5 | ·
Cc1cc(OCC(=O)Nc2ncn[nH]2)ccc1Cl | i | i | i | 78* | i
C[C@H](CCC(=O)O)[C@H]1CCC2[C@@H]3CC[C@@H]4C[C@H](O)CC[C@]4(C)C3C=C[C@@]21C (stereo partly drawn) | i | + | i | -5 | i
COc1ccccc1NC(=O)Cn1cc(C(=O)c2ccccc2F)c2ccccc21 | · | · | · | 10 | ·
C[C@@H]1O[C@@H](O[C@H]2[C@H](O[C@H]3CC[C@@]4(C)C(CC[C@]5(C)C4CC=C4C6CC(C)(C)CC[C@]6(C(=O)O)CC[C@]45C)[C@]3(C)CO)OC[C@H](O)[C@@H]2O)[C@H](O)[C@H](O)[C@H]1O (stereo partly drawn) | i | + | i | -62 | i
CC(C)NC(=O)Nc1ccc2c(c1)C(=O)N([C@@H](C)CO)C[C@H](C)[C@H](CN(C)Cc1ccccc1)OCCCC[C@@H](C)O2 | i | i | i | 5 | i
